From PubChem BioAssay (EPA / NIEHS)
Active and inactive are the calls of the source. How the source made its calls: active means hit-call score of the fitted dose curve at least 0.9, where 1 is the maximum; inactive means score below 0.9.

Key:
[1] = ATG_M_61_CIS: Attagene CIS-FACTORIAL HepG2 Assay for M61 Transcription Factor (Internal Marker) (AID 2282937); conditions: HepG2 Attagene CIS-FACTORIAL M61 internal marker reporter; actives raise or lower the signal
Summary of the method: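 Human liver HepG2, transient MRTU transfection (cis promoter elements), 24 h compound. Total RNA → oligo(dT) RT → PCR → FAM label → HpaI → CE. Internal background marker; bidirectional fitting, DMSO = baseline.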

[2] = ATG_EGR_CIS: Attagene CIS-FACTORIAL HepG2 Assay for human Early Growth Response 1 (EGR1) (AID 2282938); conditions: HepG2 Attagene CIS-FACTORIAL EGR reporter mRNA; actives raise or lower the signal
Summary of the method: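 Transient transfection of human HepG2 with multiple cis-regulated reporter units, chemical exposure 24 h, total RNA isolated. Reverse transcription, PCR, fluorescent labelling and capillary electrophoresis quantify reporter transcripts; activity fitted bidirectionally against DMSO.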

[3] = ATG_M_19_CIS: Attagene CIS-FACTORIAL HepG2 Assay for M19 Transcription Factor (Internal Marker) (AID 2282939); conditions: HepG2 Attagene CIS-FACTORIAL M19 internal marker reporter; actives raise or lower the signal
Summary of the method: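 HepG2 cells transiently transfected with cis-regulated multiplexed reporter units, dosed 24 h. Reporter mRNA quantified by RT-PCR and capillary electrophoresis; internal background marker fitted bidirectionally versus DMSO.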

[4] = ATG_ERE_CIS: Attagene CIS-FACTORIAL HepG2 Assay for Estrogen Response Element (ERE) (AID 2282940); conditions: HepG2 ERE cis-reporter, Attagene RNA transcript; actives raise or lower the signal
Summary of the method: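 HepG2 cells transiently transfected with multiplexed cis-element reporter units, measuring endogenous transcription factor activity; ERE reporter mRNA quantified after 24 h exposure by RT-PCR, fluorescent labelling, HpaI digestion and capillary electrophoresis. Bidirectional change versus DMSO.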

[5] = ATG_Ets_CIS: Attagene CIS-FACTORIAL HepG2 Assay for human Erythroblast Transformation Specific (ETS) (AID 2282941); conditions: HepG2 ETS cis-reporter transcription, actives raise or lower the signal
Summary of the method: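 After transient cis-reporter transfection, HepG2 cells receive test chemical for 24 h. Reporter mRNA levels, measured by RT-PCR and capillary electrophoresis fluorescence, are analysed bidirectionally relative to the DMSO baseline.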

[6] = target: Hepatocyte nuclear factor 3-beta (Homo sapiens) (UniProt Q9Y261); experiment: ATG_FoxA2_CIS: Attagene CIS-FACTORIAL HepG2 Assay for human Forkhead box A2 (FOXA2) (AID 2282942); conditions: HepG2 cis-reporter transcription factor activity, 24 h; actives raise or lower the signal
Summary of the method: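 Transient MRTU transfection of HepG2 liver cells; 24 h treatment; total RNA → oligo(dT) RT → PCR → FAM primer extension → HpaI cut → CE. Bidirectional fit vs DMSO.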

[7] = ATG_FoxO_CIS: Attagene CIS-FACTORIAL HepG2 Assay for human Forkhead box O (FoxO) (AID 2282943); conditions: HepG2 Attagene cis-reporter, FoxO element, mRNA; actives raise or lower the signal
Summary of the method: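 Transfected HepG2 reporter cells exposed to test chemical for 24 h; reporter RNA measured by reverse transcription, PCR and fluorescent capillary electrophoresis; curves fitted for increases and decreases against DMSO.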

[8] = ATG_GATA_CIS: Attagene CIS-FACTORIAL HepG2 Assay for human GATA Binding Protein (AID 2282944); conditions: HepG2 GATA cis-element reporter, Attagene multiplex mRNA; actives raise or lower the signal
Summary of the method: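 HepG2 cells transiently transfected with multiplexed cis-element reporter units measure endogenous GATA activity; after 24 h compound exposure, reporter mRNA quantified by RT-PCR and capillary electrophoresis. Changes fitted in both directions vs DMSO.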

[9] = ATG_GLI_CIS: Attagene CIS-FACTORIAL HepG2 Assay for human Zinc Finger Protein GLI1 (AID 2282945); conditions: HepG2, Attagene cis-factorial reporter mRNA, GLI element; actives raise or lower the signal
Summary of the method: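 Transiently transfected HepG2 cells report endogenous transcription factor activity via cis-element-driven reporter units. After 24 h compound exposure, reporter mRNA was measured by RT-PCR with capillary electrophoresis; bidirectional fitting against DMSO baseline.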

[10] = target: Bile acid receptor (Homo sapiens) (UniProt Q96RI1); experiment: ATG_IR1_CIS: Attagene CIS-FACTORIAL HepG2 Assay for human Nuclear Receptor Subfamily 1 Group H Member 4 (NR1H4), IR1 submotif (AID 2282946); conditions: IR1 reporter transcription, actives raise or lower the signal
Summary of the method: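 HepG2 cells transiently transfected with multiple cis-promoter-driven reporter units to measure endogenous transcription factor activity; 24 h exposure. Reporter mRNA read by RT-PCR, FAM labelling, HpaI digestion and capillary electrophoresis. Bidirectional fit versus DMSO.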

[11] = ATG_GRE_CIS: Attagene CIS-FACTORIAL HepG2 Assay for human Glucocorticoid Response Elements (GRE) (AID 2282947); conditions: HepG2 GRE cis-reporter, Attagene multiplex mRNA; actives raise or lower the signal
Summary of the method: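 Endogenous transcription factor activity is read through cis-element reporter constructs transiently transfected into HepG2 cells. After 24 h treatment, labelled RT-PCR products are resolved by capillary electrophoresis; DMSO sets baseline for bidirectional curve fitting.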

[12] = ATG_ISRE_CIS: Attagene CIS-FACTORIAL HepG2 Assay for human Interferon Regulatory Factor 1 (IRF1) binding to an Interferon-Stimulated Response Element (ISRE) (AID 2282948); conditions: HepG2 ISRE cis-reporter (Attagene), mRNA transcription readout; actives raise or lower the signal
Summary of the method: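 Quantitation relies on labelled RT-PCR fragments separated by capillary electrophoresis. Human HepG2 cells bearing cis-promoter reporter constructs were treated 24 h; DMSO served as baseline for bidirectional fitting.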

[13] = ATG_M_32_CIS: Attagene CIS-FACTORIAL HepG2 Assay for M32 Transcription Factor (Internal Marker) (AID 2282949); conditions: HepG2 Attagene cis-factorial M32 reporter, mRNA; actives raise or lower the signal;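 further: background control marker of the multiplexed CIS panel rather than a real target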
Summary of the method: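 Following 24 h chemical exposure of HepG2 cells transiently expressing cis-promoter reporter constructs, reporter transcript levels were determined by RT-PCR with fluorescent labelling and capillary electrophoresis, then fitted bidirectionally against DMSO.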

[14] = ATG_M_06_CIS: Attagene CIS-FACTORIAL HepG2 Assay for M06 Transcription Factor (Internal Marker) (AID 2282950); conditions: HepG2 Attagene CIS-FACTORIAL M06 internal marker reporter; actives raise or lower the signal
Summary of the method: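 Internal background marker within multiplexed cis-reporter HepG2 system. Cells transiently transfected, dosed 24 h; reporter mRNA measured by RT-PCR, HpaI digestion and capillary electrophoresis. Bidirectional fit relative to DMSO.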

[15] = target: Hepatocyte nuclear factor 6 (Homo sapiens) (UniProt Q9UBC0); experiment: ATG_HNF6_CIS: Attagene CIS-FACTORIAL HepG2 Assay for human Hepatocyte Nuclear Factor 6 (HNF6) (AID 2282952); conditions: HepG2 Attagene cis-factorial HNF6 reporter transcription; actives raise or lower the signal
Summary of the method: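 Cells are HepG2 carrying transiently transfected cis-promoter reporter units. Treatment lasts 24 h, after which reporter transcripts are reverse-transcribed, amplified, FAM-labelled and sized by capillary electrophoresis. DMSO serves as baseline.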

[16] = target: Heat shock factor protein 1 (Homo sapiens) (UniProt Q00613); experiment: ATG_HSE_CIS: Attagene CIS-FACTORIAL HepG2 Assay for human Heat Shock Transcription Factor 1 (HSE) (AID 2282953); conditions: HepG2 HSE cis-reporter, Attagene RNA transcription; actives raise or lower the signal
Summary of the method: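 HepG2 cells transfected with cis-promoter reporter units sensing endogenous transcription factor activity; reporter mRNA quantified 24 h post-dose by RT-PCR and capillary electrophoresis of 6-FAM-labelled products. Bidirectional fitting against DMSO.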

[17] = ATG_MRE_CIS: Attagene CIS-FACTORIAL HepG2 Assay for human Metal Responsive Element (MRE) (AID 2282954); conditions: HepG2 MRE cis-reporter transcription, Attagene multiplex; actives raise or lower the signal
Summary of the method: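 Fluorescent reporter fragments separated by capillary electrophoresis give mRNA induction for the MRE unit after 24 h treatment of transfected HepG2 cells. Endogenous transcription-factor activity is read; DMSO serves as negative control and baseline.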

[18] = ATG_PBREM_CIS: Attagene CIS-FACTORIAL HepG2 Assay for human Phenobarbital-responsive Enhancer Module (PBREM) (AID 2282955); conditions: HepG2 PBREM cis-reporter, Attagene multiplexed transcription; actives raise or lower the signal
Summary of the method: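 Endogenous transcription factors in human liver HepG2 cells drive a PBREM cis-element reporter, whose transcript level after 24 h treatment is quantified by RT-PCR with capillary electrophoresis; activity fitted in both directions against DMSO.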

[19] = target: Hypoxia-inducible factor 1-alpha (Homo sapiens) (UniProt Q16665); experiment: ATG_HIF1a_CIS: Attagene CIS-FACTORIAL HepG2 Assay for human Hypoxia Inducible Factor 1 (HIF1A) (AID 2282951); conditions: HepG2 Attagene cis-factorial HIF1a reporter transcription; actives raise or lower the signal
Summary of the method: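 Transient MRTU transfection of human HepG2 liver cells, 24 h compound treatment, then total RNA isolation, oligo(dT) reverse transcription, PCR amplification, fluorescent labelling and capillary electrophoresis of reporter fragments. Gain or loss relative to DMSO.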

Measured: AC50

Hepatocyte nuclear factor 6 (Homo sapiens), sequence (Q9UBC0 whole entry, looked up): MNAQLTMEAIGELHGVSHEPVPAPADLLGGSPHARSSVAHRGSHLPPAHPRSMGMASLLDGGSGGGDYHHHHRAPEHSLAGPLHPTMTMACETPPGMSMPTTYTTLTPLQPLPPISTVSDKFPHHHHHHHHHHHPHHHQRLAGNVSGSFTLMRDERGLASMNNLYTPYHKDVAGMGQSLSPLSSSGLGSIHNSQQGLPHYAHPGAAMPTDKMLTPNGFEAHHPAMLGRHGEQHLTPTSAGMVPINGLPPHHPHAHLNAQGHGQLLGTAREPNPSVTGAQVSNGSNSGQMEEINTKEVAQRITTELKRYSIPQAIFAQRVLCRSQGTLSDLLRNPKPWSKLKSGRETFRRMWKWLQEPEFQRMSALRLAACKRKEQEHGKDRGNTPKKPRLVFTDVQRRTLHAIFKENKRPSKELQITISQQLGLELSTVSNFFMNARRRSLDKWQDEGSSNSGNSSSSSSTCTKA
Heat shock factor protein 1 (Homo sapiens), sequence (Q00613 whole entry, looked up): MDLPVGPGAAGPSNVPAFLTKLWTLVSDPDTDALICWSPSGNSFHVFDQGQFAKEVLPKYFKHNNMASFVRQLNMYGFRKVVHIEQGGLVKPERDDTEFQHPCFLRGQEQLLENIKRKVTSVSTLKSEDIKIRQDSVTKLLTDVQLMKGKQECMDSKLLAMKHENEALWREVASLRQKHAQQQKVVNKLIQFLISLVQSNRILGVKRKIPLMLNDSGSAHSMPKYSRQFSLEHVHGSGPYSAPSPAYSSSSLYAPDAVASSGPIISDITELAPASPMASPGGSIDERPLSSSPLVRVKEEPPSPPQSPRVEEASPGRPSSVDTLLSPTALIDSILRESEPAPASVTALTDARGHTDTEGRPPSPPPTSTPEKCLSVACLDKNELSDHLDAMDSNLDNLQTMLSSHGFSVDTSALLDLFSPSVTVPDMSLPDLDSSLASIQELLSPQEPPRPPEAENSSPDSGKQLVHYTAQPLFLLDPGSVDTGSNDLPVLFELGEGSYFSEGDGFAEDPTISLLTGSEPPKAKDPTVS
Hepatocyte nuclear factor 3-beta (Homo sapiens), sequence (Q9Y261 whole entry, looked up): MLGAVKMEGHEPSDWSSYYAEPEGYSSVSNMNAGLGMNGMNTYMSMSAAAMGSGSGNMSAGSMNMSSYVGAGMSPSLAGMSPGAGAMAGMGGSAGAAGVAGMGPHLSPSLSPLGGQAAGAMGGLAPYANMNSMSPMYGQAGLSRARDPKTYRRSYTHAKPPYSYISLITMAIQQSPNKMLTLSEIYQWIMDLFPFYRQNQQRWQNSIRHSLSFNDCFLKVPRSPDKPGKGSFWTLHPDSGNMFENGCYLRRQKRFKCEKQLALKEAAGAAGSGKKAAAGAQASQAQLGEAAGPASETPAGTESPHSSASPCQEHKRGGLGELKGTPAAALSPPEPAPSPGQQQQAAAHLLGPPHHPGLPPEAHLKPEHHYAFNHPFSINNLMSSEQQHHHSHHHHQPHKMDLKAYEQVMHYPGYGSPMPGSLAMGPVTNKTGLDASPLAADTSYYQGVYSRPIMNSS
Hypoxia-inducible factor 1-alpha (Homo sapiens), sequence (Q16665 whole entry, looked up, the tested form may be a part): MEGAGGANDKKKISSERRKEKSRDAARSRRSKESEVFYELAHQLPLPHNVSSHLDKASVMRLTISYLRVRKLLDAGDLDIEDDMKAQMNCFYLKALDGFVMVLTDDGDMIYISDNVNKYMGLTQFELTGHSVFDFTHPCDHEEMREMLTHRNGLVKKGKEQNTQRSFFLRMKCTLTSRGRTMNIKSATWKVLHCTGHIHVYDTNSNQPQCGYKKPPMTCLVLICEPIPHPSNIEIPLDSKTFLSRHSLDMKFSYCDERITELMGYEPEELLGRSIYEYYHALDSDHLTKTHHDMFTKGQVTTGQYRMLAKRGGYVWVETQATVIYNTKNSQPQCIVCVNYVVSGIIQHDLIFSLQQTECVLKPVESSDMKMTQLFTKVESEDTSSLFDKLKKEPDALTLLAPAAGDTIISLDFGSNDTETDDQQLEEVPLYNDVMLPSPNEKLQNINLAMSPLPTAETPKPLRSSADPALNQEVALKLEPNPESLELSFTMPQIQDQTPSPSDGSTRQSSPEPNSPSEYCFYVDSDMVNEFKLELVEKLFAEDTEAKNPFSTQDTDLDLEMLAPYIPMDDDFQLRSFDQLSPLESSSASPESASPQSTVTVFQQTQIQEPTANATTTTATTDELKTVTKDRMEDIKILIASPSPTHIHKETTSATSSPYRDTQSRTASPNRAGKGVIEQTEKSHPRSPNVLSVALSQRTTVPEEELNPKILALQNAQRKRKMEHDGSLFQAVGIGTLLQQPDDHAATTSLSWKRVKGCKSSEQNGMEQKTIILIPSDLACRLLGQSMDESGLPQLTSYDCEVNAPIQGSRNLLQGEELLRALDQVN
Bile acid receptor (Homo sapiens), sequence (Q96RI1 whole entry, looked up): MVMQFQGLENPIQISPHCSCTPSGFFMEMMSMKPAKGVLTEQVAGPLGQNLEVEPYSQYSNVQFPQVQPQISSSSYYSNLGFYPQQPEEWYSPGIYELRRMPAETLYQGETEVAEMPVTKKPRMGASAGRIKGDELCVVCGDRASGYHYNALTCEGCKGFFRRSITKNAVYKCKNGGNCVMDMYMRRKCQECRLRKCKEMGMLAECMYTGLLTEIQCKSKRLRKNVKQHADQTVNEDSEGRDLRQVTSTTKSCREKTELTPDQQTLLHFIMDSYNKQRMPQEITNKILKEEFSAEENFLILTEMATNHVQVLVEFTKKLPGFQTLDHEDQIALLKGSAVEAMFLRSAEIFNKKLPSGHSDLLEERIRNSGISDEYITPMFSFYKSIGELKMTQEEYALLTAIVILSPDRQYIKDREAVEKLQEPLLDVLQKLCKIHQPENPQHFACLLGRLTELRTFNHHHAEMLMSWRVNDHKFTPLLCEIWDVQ

Cc1oncc1C(=O)Nc1ccc(C(F)(F)F)cc1
inactive: [1] | [2] | [3] | [5] | [6] | [7] | [8] | [9] | [10] | [11] | [12] | [13] | [14] | [15] | [16] | [17]
active: [4] 25.7 µM | [18] 143 µM

CC(C)c1ccc2c(c1)CC[C@H]1[C@](C)(CN)CCC[C@]21C
active: [2] 5.35 µM | [8] 5.79 µM | [17] 5.77 µM
inactive: [1] | [3] | [4] | [5] | [6] | [7] | [9] | [10] | [11] | [12] | [13] | [14] | [15]

O=C1CCCC(=O)O1
inactive: [1] | [3] | [4] | [5] | [6] | [7] | [8] | [9] | [12] | [13] | [14] | [19] | [15] | [16] | [17] | [18]

CCCCCCCC[N+](C)(CCCCCCCC)CCCCCCCC
active: [19] 0.000753 µM | [17] 2.15 µM
inactive: [1] | [2] | [3] | [4] | [5] | [6] | [7] | [8] | [9] | [10] | [11] | [13] | [14] | [15] | [16] | [18]

FC(F)(F)C(=NOCC1OCCO1)c1ccc(Cl)cc1
active: [17] 100 µM
inactive: [1] | [2] | [3] | [4] | [5] | [6] | [7] | [8] | [9] | [11] | [12] | [13] | [14] | [19] | [15] | [18]

C=CCOc1c(Br)cc(Br)cc1Br
inactive: [1] | [2] | [3] | [5] | [6] | [7] | [8] | [9] | [10] | [11] | [12] | [13] | [14] | [19] | [15] | [16] | [17] | [18]
active: [4] 27.7 µM

C=COCCCC
inactive: [1] | [2] | [3] | [4] | [7] | [8] | [9] | [10] | [11] | [12] | [13] | [14] | [19] | [15] | [16] | [17] | [18]

CCCCCCCCCCc1ccccc1
inactive: [1] | [2] | [3] | [4] | [6] | [7] | [8] | [9] | [10] | [11] | [12] | [13] | [14] | [19] | [15] | [16]

O=C(c1ccccc1)C1CCC1
inactive: [1] | [3] | [4] | [5] | [6] | [7] | [8] | [9] | [11] | [12] | [14] | [19] | [15] | [18]

FC(F)=C(F)OC(F)(F)C(F)(F)C(F)(F)F
inactive: [1] | [2] | [3] | [4] | [7] | [8] | [9] | [10] | [11] | [12] | [13] | [14] | [19] | [15] | [16] | [17] | [18]
